Screening data: PubChem, National Center for Advancing Translational Sciences (NCATS)
The entries come from a sample that favours hits as a whole.
Pf Dd2 growth: Plasmodium falciparum Dd2 growth inhibition; P. falciparum Dd2 growth, SYBR Green, 72 h; Potency, µM (highest dose often 28.9 µM), actives largely listed as inhibitors; 120,000 compounds, 4.3% hits; active = well fitted inhibition curve with a large enough effect; note: nearly all actives have a fitted effect of over 65% in size
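Infected erythrocytes (Dd2, 0.3% parasitemia, 2.5% hematocrit final) are added to compound in RPMI-1640/Albumax II medium, grown 72 h at 37C in low oxygen, then lysed with saponin/Triton-X containing SYBR Green and read by fluorescence.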
Hits are given with their value; 0 = inactive.

SMILES	Pf Dd2 growth
Cc1nn(C)cc1CN(C)C(=O)c1cn2ccnc(-c3ccccc3)c2n1	0
CCCN(CC1CC1)C(=O)c1coc(COc2ccc3sc(C)nc3c2)n1	0
Cc1ccc(C)c(CN2C(=O)c3ccccc3S(=O)(=O)c3ccc(C(=O)NCc4ccccc4)cc32)c1	7.1µM
Cc1cc(C)cc(S(=O)(=O)c2cn(C)c3cc(N4CCCC4)c(F)cc3c2=O)c1	0
O=C(C1CC1)N1Cc2ccccc2NC(=O)C12CCNC2 (stereo not drawn)	0
Cc1ccc(NC(=O)CSc2nc(C)c(Cc3ccccc3)c(=O)[nH]2)cc1C	0
c1ccc(CNc2nc3ccccc3c3nc(-c4ccccc4)nn23)cc1	8.9µM
COCCN1C(=O)CCc2cc(NC(=O)Cc3ccc(OC)cc3Cl)ccc21	0
O=c1[nH]c(N2CCOCC2)nc2c1CCN(Cc1ccc(Cl)cc1F)CC2	0.316µM
Cc1ccc(-n2cc(CN3CCN4CCCC4C3)c(-c3cccc(C)c3)n2)cc1 (stereo not drawn)	13µM
Clc1cc(N2CCN(c3ncccn3)CC2)n2nccc2n1	0
O=C(NCc1nnc2n1C(C(=O)N1CCCC1)CC2)c1cccnc1 (stereo not drawn)	0
Cc1noc(C)c1[S+](=O)([O-])N1CCC(N2Cc3ccccc3C2=O)CC1	0
CC(C)CN1CCN(C(=O)c2ccc3c(c2)C(O)CCCCCN3C)CC1 (stereo not drawn)	0
O=C(NCCc1cccnc1)c1ccc(-c2nnc3ccc(NC(=O)C4CCC4)cn23)cc1	0.4µM
COc1ccc(Br)cc1CNC(=O)c1cc2c(=O)n(C)c3ccccc3c2s1	0
O=C(O)CCC(=O)N1Cc2ccccc2CC2(CCCN(CC3CCCCC3)C2)C1 (stereo not drawn)	0
O=C(NCCc1ccccc1)N(C1CCOCC1)C1CCN(Cc2ccccc2)CC1	5.62µM
CCOC(=O)C1CCCN(C(=O)c2coc(COc3cccc(F)c3F)n2)C1 (stereo not drawn)	0
Cc1ccc(-c2ncc(C(=O)O)c(-c3ccncc3)n2)cc1	0
CCn1c(CN(C)C)nnc1C1CCN(C(=O)CN(C)c2ccccc2)CC1	0
CCc1ccc(C(=O)N2CC(c3nnc(-c4ccc(C)cc4)o3)C3(CCOCC3)C2)cc1 (stereo not drawn)	0
CC(C)(C)OC(=O)N1CCC(c2c(C(=O)O)cnn2-c2ccc(F)cc2F)CC1	0
CCOC(=O)C1CCCCN1C(=O)c1cn(C(c2ccccc2)c2ccccc2)nn1 (stereo not drawn)	0
CC(C)NC(=O)C(C)[C@@H]1CC[C@@]2(C)CC[C@H](NC(=O)CC(C)(C)C)[C@@H](C)[C@@H]2[C@H]1O (stereo partly drawn)	6.3µM
SMILES	Pf Dd2 growth
O=C(C1CCCC1)N1CC2(CCCCN2Cc2cccnc2)Cc2ccccc21 (stereo not drawn)	7.9µM
O=C(c1ccc2c(Cl)c3c(nc2c1)CCCC3)N1CCN(c2cccc(Cl)c2)CC1	0
C[S+](=O)([O-])N1Cc2ccccc2CC12CN(C(=O)c1ccccc1F)C2	0
Cc1nc2c(c(-c3ccc(O)cc3)n1)CN(C(=O)c1ccc(F)cc1)CCC2	0
CC(C)c1nccn1CCCNC(=O)c1ccc(NC2CCC(O)CC2)nc1 (stereo not drawn)	0
O=C(c1ccoc1)N1CCC(n2cc(-c3nc(C4CC4)no3)nn2)C1 (stereo not drawn)	0
O=C(O)C[C@@H]1CCN(C(=O)C2CCCC2)C[C@@H]1CCN1CCC(n2c(=O)[nH]c3ccccc32)CC1	0
CN1CCCCCC(O)c2cc(C(=O)NCCc3c[nH]c4ccccc34)ccc21 (stereo not drawn)	13µM
COCC(=O)NC1CCC12CCN(C(=O)c1ccc3ccccc3n1)CC2 (stereo not drawn)	0
COc1cccc(Nc2cc(CN3CCC(C)(NC(C)=O)CC3)cc(OC)c2)c1	0
CN1C[C@H](O)C[C@H]1c1nnc2n1CCN(C(=O)c1ccoc1)CC2	0
Cc1ccc(C(=O)N(C)CC2CCOCC2)cc1F	0
CC(=O)c1ccc(N2CCN(S(=O)(=O)c3cc(-c4noc(C)n4)ccc3C)CC2)cc1	0
O=c1c(-c2cccs2)ccc2n1C[C@H]1C[C@@H]2CN(Cc2cc3ccccc3o2)C1	0
Cc1ccc(CN2CCSc3ccc(C(=O)N4CCN(c5ccc(Cl)cc5)CC4)cc32)cc1	8.9µM
CCOC(=O)C[C@@H]1C[C@@H](C(C)C)[C@H](CNC(=O)c2ccncc2)C=C1C	0
CCNC(=O)c1ccc(CC2CCN(C(C)=O)CC2)cc1	0
Cc1oc(-c2ccccc2F)nc1Cn1c(SCc2ccccc2F)nc2ccncc21	0
Cc1nc(-c2ccc(C)c(S(=O)(=O)N3CCC(C(=O)Nc4ccc(Cl)cc4)CC3)c2)no1	11µM
CCN(CC)C(=O)CN1C(=O)NC2(CCC(C)CC2)C1=O (stereo not drawn)	0
COC(=O)c1c(C)sc(-c2c(-c3ccc4c(c3)OCCO4)[nH]c3c2c(=O)n(C)c(=O)n3C)c1O	0
CCCN(C(=O)c1cc2c(=O)oc3ccccc3c2s1)c1cccc(Cl)c1	0
CN1CCN(C(CNC(=O)C(=O)Nc2ccc(F)cc2)c2cccnc2)CC1 (stereo not drawn)	0
COCCn1ncc(N2CCC(NC(=O)C3CCCCC3)CC2)cc1=O	0
CC(=O)N1CCCc2cc(S(=O)(=O)N3CCC(C(=O)Nc4c(C)cccc4C)CC3)ccc21	0
SMILES	Pf Dd2 growth
CNC(=O)[C@@H]1CN(C(=O)NCc2ccco2)C[C@H]1c1nc(C)no1	0
CC1=C[C@@H](CNC(=O)c2cccnc2)[C@H](C(C)C)C[C@H]1Cc1nc2ccc(F)cc2[nH]1	0
COc1cccc(S(=O)(=O)N2CCCCC2c2nc(C3CC3)n[nH]2)c1 (stereo not drawn)	0
COc1ccccc1Oc1ncccc1CNC(=O)c1ccc(CO)o1	0
COCCN1C(=O)[C@@H]2C[C@@H](CN2Cc2ccc3ccccc3n2)Oc2ccccc21	0
c1ccc(CN2C[C@H]3CCNC[C@H]32)cc1	0
O=C(CSc1nnc(-c2ccc([N+](=O)[O-])cc2)o1)Nc1ccccc1	0
COc1cccc(CN2CCC3(CC2)CC(O)CCO3)c1OC (stereo not drawn)	0
CCc1ccc(C(=O)N2CCC(c3nc(-c4ccc(S(=O)(=O)N5CCCC5)cc4)no3)CC2)cc1	0
CCOc1ccccc1CN1CCC2(CCN(C(C)=O)CC2)Oc2ccccc21	0
C[C@@H]1CN(C(=O)c2cccc(C#N)c2)C[C@]1(C)O	0
Cn1cc(C(=O)NCCc2ccccc2)c(=O)c2cc(S(=O)(=O)N3CCCCCC3)ccc21	13µM
CC[C@H]1CN2CC[C@H]1C[C@@H]2CNC(=O)c1ccc(-c2ccccc2)cc1	0
Cc1ccccc1-c1nc(C2CC(=O)N(c3ccc(F)c(Cl)c3)C2)no1 (stereo not drawn)	0
O=C(c1ccc2c(c1)N(Cc1ccc(F)cc1)C(=O)c1ccccc1S2(=O)=O)N1CCCC1	0
CCOCc1nc(C2CCCN(C(=O)c3ccncc3)C2)no1 (stereo not drawn)	0
COc1cccc(-c2nc(C3CC(=O)N(C4CCCCC4)C3)no2)c1 (stereo not drawn)	0
CCn1c(CC2CCNCC2)nn(Cc2cc(C3CCCCC3)no2)c1=O	0
Cc1ccc(Cn2c(=O)n(CC3CCC(C(=O)N4CCOCC4)CC3)c(=O)c3sccc32)cc1 (stereo not drawn)	0
